Measurements taken from PubChem BioAssay (Tox21).
Results filed as inconclusive are left out. A call without a number means that no potency is given here. Values without a mark were called inactive. The source made the active and inactive calls. Calls follow the shape of the dose curve; as a rule, active = well fitted activation curve with a large enough effect in the repeat runs; inconclusive = weak or mixed curves; inactive = flat fitted curve, though single readings scatter.

experiment: A CellTox Green Cytotoxicity Assay to monitor cytotoxicity in HEK293 cells - 24 hour (AID 1224875); details: CellTox Green fluorescence; series mostly up to 76.8 µM; activity change: at the top concentration; also: nearly all actives have a fitted effect of over 45% in size
From the text: National Center for Advancing Translational Sciences [NCATS]
NIH Chemical Genomics Center [NCGC]
U.S. Environmental Protection Agency [EPA]
National Institutes of Environmental Health Sciences [NIEHS]
National Toxicology Program [NTP]
Cell-based models are critical for drug discovery. Determining the natural cytotoxic effects resulting from test compounds is an essential research activity. A CellTox Green Cytotoxicity Assay to monitor cytotoxicity in real time of continues cell culture during 40 hours of the compound treatment was used to screen Tox21 10K library compounds in Hek293 cells. CellTox Green Cytotoxicity Assay is a nonlytic, homogeneous, biofluorescent method to measure cytotoxicity in cell culture after experimental manipulation. The assay system uses a proprietary asymmetric cyanine dye that is excluded from viable cells but preferentially stains the dead cell's DNA. […] Viable cells produce no appreciable increases in fluorescence. Therefore, the fluorescence signal produced by the binding interaction with dead cell DNA is proportional to cytotoxicity.
The mixture of Hek293 cell suspension and reagents were dispensed at 600cells/6 ul/well in 1536-well tissue culture treated black solid bottom plates using a Multidrop dispenser. After the assay plates were incubated at a 37 C/5% CO2 incubator for 5 hours, 23 nL of compounds dissolved in DMSO, positive and negative controls was transferred to the assay plate by a pintool work station. The plates were incubated at 37 C for 40 hours. The fluorescence intensity were measured at 0h, 8h, 16h, 24h, 32h and 40h time points using ViewLux plate reader during compound treatment.

SMILES | Potency | activity change
COC(=O)c1ccc(C)cc1 | inactive | –
CC1(C)OC(=O)NC1=O | inactive | –
COc1ccc(-c2coc3cc(O)cc(O)c3c2=O)cc1 | inactive | –
O=[Se](O)O | – | 16.9%
OCCNCCO | inactive | –
C[N+](C)(C)CCO | inactive | –
CN1CCOCC1 | inactive | –
C/C=C/C(=O)N(CC)c1ccccc1C | inactive | –
NC[C@H](O)c1ccc(O)c(O)c1 | inactive | –
CC1(C)NC(=O)N(c2ccc([N+](=O)[O-])c(C(F)(F)F)c2)C1=O | inactive | –
CC1=CC(C)(C)Nc2ccccc21 | – | -2.73%
CC(=O)Oc1ccc(C(c2ccc(OC(C)=O)cc2)c2ccccn2)cc1 | inactive | –
CCC(Cc1c(I)cc(I)c(N)c1I)C(=O)O (stereo not given) | inactive | –
CCC/C=C/C=O | inactive | –
CCCCCCCC/C=C\CCCCCCCC(=O)O | inactive | –
CC(C)[C@@H]1CC[C@@H](C)CC1=O | inactive | –
CCCN1C=CN(C)C1 | inactive | –
c1ccc2c(c1)ccc1cc3c(ccc4ccccc43)cc12 | inactive | –
COC(=O)C(C)Oc1ccc(Oc2ncc(C(F)(F)F)cc2Cl)cc1 (stereo not given) | inactive | –
CC(C)[N+](C)(CCOC(=O)C1c2ccccc2Oc2ccccc21)C(C)C | inactive | –

SMILES | Potency | activity change
Cc1ccc(S(=O)(=O)NCl)cc1 | inactive | –
CCOC(=O)C(C)Oc1ccc(Oc2cnc3cc(Cl)ccc3n2)cc1 (stereo not given) | inactive | –
COC(=O)CC(=O)OC | inactive | –
NCCS(=O)(=O)O | inactive | –
CC(C)=CCO | inactive | –
Cc1ccc(C)c(O)c1 | inactive | –
CC(=O)O[C@]1(C(C)=O)CC[C@H]2[C@@H]3C=C(C)C4=CC(=O)CC[C@]4(C)[C@H]3CC[C@@]21C | inactive | –
Nc1ccc2c(O)cc(S(=O)(=O)O)cc2c1 | inactive | –
CN(Cc1cnc2nc(N)nc(N)c2n1)c1ccc(C(=O)N[C@@H](CCC(=O)O)C(=O)O)cc1 | inactive | –
O=C(O)COCCN1CCN(C(c2ccccc2)c2ccc(Cl)cc2)CC1 (stereo not given) | inactive | –
CC(=O)[C@H]1CC[C@H]2[C@@H]3CC=C4C[C@@H](O)CC[C@]4(C)[C@H]3CC[C@]12C | inactive | –
ClC/C=C/CCl | inactive | –
Clc1ccc(Sc2cc(Cl)c(Cl)cc2Cl)cc1 | inactive | –
COc1ccc(C(=O)c2ccccc2O)c(O)c1 | – | 26.8%
C[C@]12CC[C@@H]3c4ccc(O)cc4CC[C@H]3[C@@H]1CC[C@@H]2O | inactive | –
Cc1ccc2c(c1)C(=O)OC2=O | inactive | –
OC[C@@H](O)[C@@H](O[C@@H]1O[C@H](CO)[C@H](O)[C@H](O)[C@H]1O)[C@H](O)[C@@H](O)CO | inactive | –
NCCN | inactive | –
CCO[Si](CCCNC(N)=O)(OCC)OCC | inactive | –
C=CN1CCCC1=O | inactive | –
